Records with an inconclusive call do not appear. Activity calls are given as the source filed them.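 How the source made its calls, unless noted: active means GFP signal, as percent of the solvent control, above the screen mean plus 3 SD, about 149; inconclusive means no reading because the compound's own fluorescence upset strain identification; inactive means the rest.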
How the values were obtained:
[1] = rapamycin-like changes in RPL19A-GFP expression – cell-based, S. cerevisiae, multiplex flow cytometry, primary screen (AID 1862; in the data active means percent of DMSO control GFP below about 86%;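 further: lower values mimic rapamycin by blocking the RPL19A rise seen in DMSO cells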); details: S. cerevisiae RPL19A-GFP strain, flow cytometry fluorescence, 3 h; at 10 µM; stronger effect = lower value
[2] = TOR pathway GLN3 branch reporter MEP2-GFP changes – S. cerevisiae, multiplex flow cytometry, primary screen (AID 1867;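 active means GFP response, as percent of the DMSO control, above the screen-wide mean plus 3 SD, about 139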;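 further: median GFP channel fluorescence of barcode-gated MEP2-GFP cells measured by flow cytometry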); details: S. cerevisiae MEP2-GFP strain, 3 h, at 10 µM, stronger effect = higher value, 100% means same as DMSO wells
[3] = TOR pathway RTG branch CIT2 reporter changes – S. cerevisiae, GFP fusion, multiplex flow cytometry, primary screen (AID 1870;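 active means percent response above a set limit, the screen-wide mean plus 3 SD, cut at about 130% in these data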;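 further: barcoded CIT2-GFP strain pooled with four other GFP strains with rapamycin as positive control; median GFP fluorescence per well over plate mean of DMSO wells so 100% = DMSO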); details: S. cerevisiae CIT2-GFP expression, 3 h, at 10 µM, stronger effect = higher value
[4] = TOR pathway LAP4-GFP level changes – S. cerevisiae, multiplex flow cytometry, primary screen (AID 1873); details: S. cerevisiae LAP4-GFP expression, 3 h, at 10 µM, stronger effect = higher value
[5] = yeast AGP1-GFP level changes, GLN3 branch – cell-based, multiplex flow cytometry, S. cerevisiae, primary screen (AID 1887;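 active means GFP signal above the screen-wide mean plus 3 SD, that is over about 124.5% of the solvent control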;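 further: AGP1-GFP fusion strain of S. cerevisiae within a five-strain barcoded multiplex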); details: 3 h, at 10 µM, stronger effect = higher value
[6] = reduced mouse 2C T cell binding to pMHC/ICAM-1 vesicles – MLPCN validation set, flow cytometry, LFA-1/ICAM-1 modulator project, pilot screen (AID 2523;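 active means response below a set limit, under 55% cells CD8-positive and vesicle-bound, and CD8 cells' 90th-percentile brightness under 279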;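 on vesicle binding response: mean PE anti-B7-1 fluorescence of CD8+ cells relative to row control; 100% = QL9-loaded vesicles with DMSO vehicle in the same plate row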); details: 2C mouse CD8+ T cells, at 7 µM, stronger effect = lower value; double positive events: measured here: CD8+/vesicle+ event percentage
[7] = target: Integrin beta-1 (Homo sapiens) + Integrin alpha-4 (Homo sapiens) (UniProt P13612+P05556); test: alpha4beta1 integrin LIBS antibody binding reduction – U937 cells, HUTS-21 mAb, flow cytometry, validation set, VLA-4 allosteric modulator project, pilot screen (AID 2674;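 active means inhibition above 50%, about 3 SD of the validation set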;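 further: antibody binding induced by the VLA-4 ligand LDV present at three times its Kd; 0% = LDV ligand with antibody and no compound and 100% = antibody without LDV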); details: HUTS-21 LIBS mAb binding, at 6.7 µM, stronger effect = higher value, binding induced by LDV ligand
Integrin beta-1 (Homo sapiens) + Integrin alpha-4 (Homo sapiens), sequence (P05556 whole entry, looked up): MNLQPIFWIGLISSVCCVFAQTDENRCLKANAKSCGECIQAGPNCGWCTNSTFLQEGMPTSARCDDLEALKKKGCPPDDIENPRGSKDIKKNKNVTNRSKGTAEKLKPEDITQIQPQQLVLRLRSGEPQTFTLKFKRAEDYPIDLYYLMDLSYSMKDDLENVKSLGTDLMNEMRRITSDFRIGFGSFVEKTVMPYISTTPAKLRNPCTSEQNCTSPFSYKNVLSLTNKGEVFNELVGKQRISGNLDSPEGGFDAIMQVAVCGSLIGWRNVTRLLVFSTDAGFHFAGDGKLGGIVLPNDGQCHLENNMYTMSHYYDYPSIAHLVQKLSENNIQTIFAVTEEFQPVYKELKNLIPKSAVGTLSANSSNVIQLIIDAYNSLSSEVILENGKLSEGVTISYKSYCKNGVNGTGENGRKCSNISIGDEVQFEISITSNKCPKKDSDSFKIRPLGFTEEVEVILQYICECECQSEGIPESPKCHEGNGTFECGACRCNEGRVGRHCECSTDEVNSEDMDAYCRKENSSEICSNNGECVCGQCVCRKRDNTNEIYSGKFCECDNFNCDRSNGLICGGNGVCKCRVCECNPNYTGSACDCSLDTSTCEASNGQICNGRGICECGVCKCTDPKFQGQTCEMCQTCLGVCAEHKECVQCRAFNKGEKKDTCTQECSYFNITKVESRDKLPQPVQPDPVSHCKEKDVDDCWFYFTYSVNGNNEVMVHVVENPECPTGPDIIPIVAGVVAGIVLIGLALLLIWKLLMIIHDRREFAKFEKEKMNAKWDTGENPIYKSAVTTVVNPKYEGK
Integrin beta-1 (Homo sapiens) + Integrin alpha-4 (Homo sapiens), sequence (P13612 whole entry, looked up): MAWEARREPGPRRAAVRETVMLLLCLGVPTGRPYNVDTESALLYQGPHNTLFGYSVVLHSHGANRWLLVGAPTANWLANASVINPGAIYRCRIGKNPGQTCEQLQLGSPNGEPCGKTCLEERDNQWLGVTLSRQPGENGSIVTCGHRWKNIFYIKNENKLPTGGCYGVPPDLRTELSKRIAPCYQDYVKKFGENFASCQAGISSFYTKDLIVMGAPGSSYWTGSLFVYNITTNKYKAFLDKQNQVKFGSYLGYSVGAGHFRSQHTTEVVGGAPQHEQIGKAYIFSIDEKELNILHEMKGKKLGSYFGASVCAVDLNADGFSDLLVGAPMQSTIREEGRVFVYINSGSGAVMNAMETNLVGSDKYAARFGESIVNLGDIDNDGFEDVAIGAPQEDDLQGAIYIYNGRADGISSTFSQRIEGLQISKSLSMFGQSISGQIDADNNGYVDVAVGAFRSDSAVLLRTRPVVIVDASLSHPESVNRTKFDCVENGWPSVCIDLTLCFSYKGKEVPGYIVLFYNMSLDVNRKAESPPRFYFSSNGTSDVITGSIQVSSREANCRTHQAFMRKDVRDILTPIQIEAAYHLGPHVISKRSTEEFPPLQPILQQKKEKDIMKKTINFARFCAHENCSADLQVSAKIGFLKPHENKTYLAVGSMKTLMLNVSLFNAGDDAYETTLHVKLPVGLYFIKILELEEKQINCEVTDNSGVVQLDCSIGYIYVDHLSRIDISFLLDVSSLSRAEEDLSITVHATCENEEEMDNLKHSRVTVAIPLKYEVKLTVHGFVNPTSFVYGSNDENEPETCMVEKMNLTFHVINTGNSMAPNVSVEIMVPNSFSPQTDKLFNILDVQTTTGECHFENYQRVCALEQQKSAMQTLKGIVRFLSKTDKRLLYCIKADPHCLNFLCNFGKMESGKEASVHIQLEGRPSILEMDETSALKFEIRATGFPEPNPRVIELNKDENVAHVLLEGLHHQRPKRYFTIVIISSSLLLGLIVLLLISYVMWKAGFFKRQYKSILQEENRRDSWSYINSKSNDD

[8] = calorie-restriction mimetic ROS inhibitors, yeast – validation compound set, pilot screen (AID 2706;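 active means superoxide response below 65% of plate, a cut near 3 SD across the whole screen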;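 further: yeast exposed to compound for one week at 30 degrees C before staining; 100% = mean of all compound wells on the same plate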); details: S. cerevisiae aging, superoxide DHE fluorescence; at 10 µM; stronger effect = lower value
[9] = target: Beta-adrenergic receptor kinase 1 (Homo sapiens) (UniProt P25098); test: GRK2 binders displacing RNA aptamer, biochemical, validation, human GRK2, bead flow cytometry (AID 488806;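 active means aptamer binding inhibition above 30%, about 3 SD of noise from non-fluorescent compounds; inactive means inhibition at or below 30%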); details: bead-bound GRK2, FAM-aptamer displacement, at 10 µM, stronger effect = higher value
Beta-adrenergic receptor kinase 1 (Homo sapiens), sequence (P25098 whole entry, looked up): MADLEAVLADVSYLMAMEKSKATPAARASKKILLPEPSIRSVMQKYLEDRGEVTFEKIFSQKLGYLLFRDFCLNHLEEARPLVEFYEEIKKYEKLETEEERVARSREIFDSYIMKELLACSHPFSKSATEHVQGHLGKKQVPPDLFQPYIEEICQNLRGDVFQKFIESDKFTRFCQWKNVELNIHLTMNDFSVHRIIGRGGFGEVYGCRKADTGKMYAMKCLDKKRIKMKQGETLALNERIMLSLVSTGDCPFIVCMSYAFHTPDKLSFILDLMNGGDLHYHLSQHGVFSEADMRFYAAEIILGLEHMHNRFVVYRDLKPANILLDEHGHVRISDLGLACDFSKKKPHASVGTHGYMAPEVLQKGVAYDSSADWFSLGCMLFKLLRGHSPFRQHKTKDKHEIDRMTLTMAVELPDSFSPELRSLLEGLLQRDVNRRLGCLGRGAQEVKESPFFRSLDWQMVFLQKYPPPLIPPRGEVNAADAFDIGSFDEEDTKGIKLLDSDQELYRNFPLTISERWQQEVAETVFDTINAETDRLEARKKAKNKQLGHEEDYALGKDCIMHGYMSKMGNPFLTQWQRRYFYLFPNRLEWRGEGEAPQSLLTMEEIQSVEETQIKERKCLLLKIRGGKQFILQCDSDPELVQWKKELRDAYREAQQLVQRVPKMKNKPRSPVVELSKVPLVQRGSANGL

[10] = target: Beta-2 adrenergic receptor (Homo sapiens) (UniProt P07550); test: agonist-induced loss of surface beta2AR – cell-based, FAP fluorogen, flow cytometry, validation set, pilot screen (AID 504459;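 active means percent response above 42, roughly 3 SD of non-fluorescent test compounds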;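 further: agonist-driven loss of surface beta2AR via internalization measured by FAP dye flow cytometry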); details: Am2.2-beta2AR cells, at 10 µM, stronger effect = higher value
Beta-2 adrenergic receptor (Homo sapiens), sequence (P07550 whole entry, looked up): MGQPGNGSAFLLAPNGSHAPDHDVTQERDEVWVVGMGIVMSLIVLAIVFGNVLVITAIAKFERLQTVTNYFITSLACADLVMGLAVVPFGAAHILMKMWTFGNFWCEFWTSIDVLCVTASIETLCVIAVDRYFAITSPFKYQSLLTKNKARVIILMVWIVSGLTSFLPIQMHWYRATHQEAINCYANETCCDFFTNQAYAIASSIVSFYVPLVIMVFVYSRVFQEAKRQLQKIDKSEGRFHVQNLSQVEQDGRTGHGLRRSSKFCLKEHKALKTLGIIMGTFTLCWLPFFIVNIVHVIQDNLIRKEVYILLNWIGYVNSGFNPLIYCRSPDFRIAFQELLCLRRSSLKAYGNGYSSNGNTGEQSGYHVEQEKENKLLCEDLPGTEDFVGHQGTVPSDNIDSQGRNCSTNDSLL

[11] = target: AP-2 complex subunit beta (Homo sapiens) (UniProt P63010); test: beta-arrestin/AP2 interaction blockers – biochemical, validation set, GST-AP2 beads, flow cytometry, pilot screen (AID 504541;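 active means inhibition above 54%, about 3 SD of non-fluorescent compounds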;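 further: AP2 carries R879A mutation and is captured from E. coli lysate; bead-bound FITC arrestin peptide fluorescence measuring arrestin peptide binding to AP2; 0% = DMSO wells and 100% = excess unlabeled arrestin peptide control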); details: FITC arrestin peptide, at 10 µM, stronger effect = higher value, AP2 beta2 appendage fragment, R879A mutant
AP-2 complex subunit beta (Homo sapiens), sequence (P63010 whole entry, looked up, the tested form may be a part, one chain of several): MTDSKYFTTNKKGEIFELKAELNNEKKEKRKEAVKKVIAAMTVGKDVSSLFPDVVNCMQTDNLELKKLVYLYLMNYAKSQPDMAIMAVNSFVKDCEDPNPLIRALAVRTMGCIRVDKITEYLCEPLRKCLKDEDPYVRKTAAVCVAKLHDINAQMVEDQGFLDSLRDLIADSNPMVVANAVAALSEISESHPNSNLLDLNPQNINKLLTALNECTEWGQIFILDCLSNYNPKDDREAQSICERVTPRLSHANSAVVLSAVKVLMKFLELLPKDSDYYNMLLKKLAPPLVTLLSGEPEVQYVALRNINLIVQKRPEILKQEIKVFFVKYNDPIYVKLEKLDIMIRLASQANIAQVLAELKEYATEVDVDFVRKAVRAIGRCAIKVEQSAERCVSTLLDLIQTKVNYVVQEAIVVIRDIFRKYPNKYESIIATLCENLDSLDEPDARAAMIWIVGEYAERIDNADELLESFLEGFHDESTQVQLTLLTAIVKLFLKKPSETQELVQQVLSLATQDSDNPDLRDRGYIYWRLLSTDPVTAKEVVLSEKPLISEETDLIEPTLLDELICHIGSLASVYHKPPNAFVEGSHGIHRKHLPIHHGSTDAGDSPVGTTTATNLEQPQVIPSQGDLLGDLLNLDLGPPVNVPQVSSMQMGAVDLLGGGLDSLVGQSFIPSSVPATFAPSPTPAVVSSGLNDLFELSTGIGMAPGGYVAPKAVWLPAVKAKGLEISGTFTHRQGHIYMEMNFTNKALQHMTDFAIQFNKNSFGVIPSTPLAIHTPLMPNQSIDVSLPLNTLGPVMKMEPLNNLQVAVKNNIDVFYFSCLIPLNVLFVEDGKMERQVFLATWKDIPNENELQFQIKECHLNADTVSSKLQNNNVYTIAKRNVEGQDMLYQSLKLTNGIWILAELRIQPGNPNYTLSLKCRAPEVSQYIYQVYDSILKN

[12] = cytosolic pH regulators acting via V-ATPase – S. cerevisiae, pHLuorin, HTS validation (AID 504600; in the data active means response above about 15%;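 further: plate controls were DMSO for no effect and reference compound for full effect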); details: V-ATPase proton transport, at 10 µM, stronger effect = higher value
[13] = system: anti-desmoglein-3 scFv antibody binding to human DSG3; test: blockers of pathogenic pemphigus antibody–desmoglein-3 binding – biochemical, validation compound set, bead-based, flow cytometry, pilot screen (AID 588368;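 active means binding below the plate cutoff, the plate median minus 3 SD, with a reading above zero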;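 further: signal is the median channel fluorescence of bead-bound GFP antibody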); details: Protein G beads, DSG3-Fc, scFv-GFP binding, at 10 µM, stronger effect = lower value
[14] = Nile Red efflux blockade in pump-expressing yeast – validation compound set, multiplex, phenotypic, pilot screen (AID 588506;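 active means efflux inhibition above 0.42, the validation set average plus 4 SD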;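 further: Nile Red retained in cells so higher fluorescence means more efflux inhibition; 0 = negative control wells and 1 = enniatin B 25 µM full block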); details: S. cerevisiae pump-expressing triplex, Nile Red efflux flow cytometry; at 10 µM; stronger effect = higher value; the pumps come from Candida albicans
[15] = target: ATP-binding cassette sub-family B member 6 (Homo sapiens) (UniProt Q9NP58); test: blockers of ABCB6-driven porphyrin uptake – K562-ABCB6 cells, flow cytometry, validation set, pilot screen (AID 588550;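 active means inhibition above the screen-wide mean plus 3 SD, about 51%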;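 further: 0% = DMSO wells and 100% = benzethonium chloride 70 µM positive control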); details: K562-ABCB6 porphyrin accumulation, 1 h, at 10 µM, stronger effect = higher value
ATP-binding cassette sub-family B member 6 (Homo sapiens), sequence (Q9NP58 whole entry, looked up): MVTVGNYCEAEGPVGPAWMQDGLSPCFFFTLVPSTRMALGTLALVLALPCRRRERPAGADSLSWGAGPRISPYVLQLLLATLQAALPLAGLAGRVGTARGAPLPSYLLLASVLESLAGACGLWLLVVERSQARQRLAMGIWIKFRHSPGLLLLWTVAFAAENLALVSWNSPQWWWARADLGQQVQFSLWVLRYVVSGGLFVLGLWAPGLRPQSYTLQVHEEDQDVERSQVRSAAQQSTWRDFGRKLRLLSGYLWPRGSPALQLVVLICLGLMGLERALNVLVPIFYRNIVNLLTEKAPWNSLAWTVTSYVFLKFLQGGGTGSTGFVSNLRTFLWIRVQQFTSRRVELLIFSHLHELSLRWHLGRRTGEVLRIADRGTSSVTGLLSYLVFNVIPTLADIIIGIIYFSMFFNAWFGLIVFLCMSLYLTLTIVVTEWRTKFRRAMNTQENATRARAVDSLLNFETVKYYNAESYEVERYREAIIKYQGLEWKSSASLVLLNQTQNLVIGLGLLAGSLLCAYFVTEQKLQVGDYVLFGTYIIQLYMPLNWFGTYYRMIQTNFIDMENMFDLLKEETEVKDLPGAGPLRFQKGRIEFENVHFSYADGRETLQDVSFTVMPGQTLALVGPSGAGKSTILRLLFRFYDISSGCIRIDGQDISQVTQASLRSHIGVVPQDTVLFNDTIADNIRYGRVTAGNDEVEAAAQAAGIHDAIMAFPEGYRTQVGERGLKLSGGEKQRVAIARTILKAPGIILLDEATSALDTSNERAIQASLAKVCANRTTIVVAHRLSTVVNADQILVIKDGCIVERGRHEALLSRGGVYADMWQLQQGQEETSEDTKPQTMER

[16] = AML differentiation inducers, ER-HoxA9 marrow cells – cell-based, GFP/MAC1 double positive, flow cytometry, validation set, primary screen (AID 588685;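 active means differentiation response of at least 50%, scaled between solvent and reference control, from cells with both markers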;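 further: compound exposure lasts four days before antibody staining and flow analysis; 0% = DMSO wells and 100% = 5 µM fulvestrant positive control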); details: stronger effect = higher value, normalized: vehicle 0, fulvestrant 100

## Cc1ccc(O)c(CCc2ccccc2)n1
[1]
  percent of DMSO control GFP: 100% (inactive)
[2]
  GFP response vs DMSO: 109% (inactive)
[3]
  percent response of DMSO control: 94.2% (inactive)
[4]
  GFP response vs DMSO: 90.7% (inactive)
[5]
  GFP response, % of DMSO: 98.3% (inactive)
[6]
  double positive events: 61.6%
  vesicle binding response: 222% (inactive)
[7]
  inhibition: -4.6% (inactive)
[8]
  superoxide response (% of plate): 106% (inactive)
[9]
  aptamer binding inhibition: 2% (inactive)
[10]
  response: -1.92% (inactive)
[11]
  inhibition: 3.07% (inactive)
[12]
  response: 0.6% (inactive)
[13]
  binding (% of control): 98.4% (inactive)
[14]
  efflux inhibition (fraction of control): -0.04 (inactive)
[15]
  inhibition: 19% (inactive)
[16]
  differentiation response: 6.11% (inactive)

## CCOc1ccc(C(=O)NCC2(c3ccccc3)CCOCC2)cc1
[1]
  percent of DMSO control GFP: 99.8% (inactive)
[2]
  GFP response vs DMSO: 97.7% (inactive)
[3]
  percent response of DMSO control: 108% (inactive)
[4]
  GFP response vs DMSO: 105% (inactive)
[5]
  GFP response, % of DMSO: 108% (inactive)
[6]
  double positive events: 63.3%
  vesicle binding response: 172% (inactive)
[7]
  inhibition: -13.2% (inactive)
[8]
  superoxide response (% of plate): 95.9% (inactive)
[9]
  aptamer binding inhibition: -4% (inactive)
[10]
  response: -2.34% (inactive)
[11]
  inhibition: -4.75% (inactive)
[12]
  response: -1% (inactive)
[13]
  binding (% of control): 107% (inactive)
[14]
  efflux inhibition (fraction of control): -0.11 (inactive)
[15]
  inhibition: 11% (inactive)
[16]
  differentiation response: 10.1% (inactive)

## COc1cc2c(cc1OC)C(C)=NC1(CCCCC1)C2
[1]
  percent of DMSO control GFP: 99.2% (inactive)
[2]
  GFP response vs DMSO: 98.6% (inactive)
[3]
  percent response of DMSO control: 95.1% (inactive)
[4]
  GFP response vs DMSO: 106% (inactive)
[5]
  GFP response, % of DMSO: 107% (inactive)
[6]
  double positive events: 62.8%
  vesicle binding response: 215% (inactive)
[7]
  inhibition: -29.2% (inactive)
[8]
  superoxide response (% of plate): 100% (inactive)
[9]
  aptamer binding inhibition: 6% (inactive)
[10]
  response: -21.7% (inactive)
[11]
  inhibition: 20.9% (inactive)
[12]
  response: 8.37% (inactive)
[13]
  binding (% of control): 131% (inactive)
[14]
  efflux inhibition (fraction of control): -0.04 (inactive)
[15]
  inhibition: -52% (inactive)
[16]
  differentiation response: -14.8% (inactive)

## CC12CCC(C(=O)N(CCC#N)CCC#N)(CC1=O)C2(C)C (stereo not drawn)
[1]
  percent of DMSO control GFP: 100% (inactive)
[2]
  GFP response vs DMSO: 106% (inactive)
[3]
  percent response of DMSO control: 95.8% (inactive)
[4]
  GFP response vs DMSO: 113% (inactive)
[5]
  GFP response, % of DMSO: 108% (inactive)
[6]
  double positive events: 61.1%
  vesicle binding response: 5730% (inactive)
[7]
  inhibition: 6.4% (inactive)
[8]
  superoxide response (% of plate): 98% (inactive)
[9]
  aptamer binding inhibition: 3% (inactive)
[10]
  response: -1.84% (inactive)
[11]
  inhibition: 44.5% (inactive)
[12]
  response: 0.52% (inactive)
[13]
  binding (% of control): 100% (inactive)
[14]
  efflux inhibition (fraction of control): -0.03 (inactive)
[15]
  inhibition: 9% (inactive)
[16]
  differentiation response: 2.4% (inactive)

## COc1ccc(/C=C/C(=O)NC(=S)NN2CCCCC2c2cccnc2)cc1 (stereo not drawn)
[1]
  percent of DMSO control GFP: 106% (inactive)
[2]
  GFP response vs DMSO: 99.7% (inactive)
[3]
  percent response of DMSO control: 102% (inactive)
[4]
  GFP response vs DMSO: 107% (inactive)
[5]
  GFP response, % of DMSO: 109% (inactive)
[6]
  double positive events: 66.3%
  vesicle binding response: 199% (inactive)
[7]
  inhibition: -2.43% (inactive)
[8]
  superoxide response (% of plate): 95.5% (inactive)
[9]
  aptamer binding inhibition: -3% (inactive)
[10]
  response: -5.93% (inactive)
[11]
  inhibition: 12.7% (inactive)
[12]
  response: 0.36% (inactive)
[13]
  binding (% of control): 104% (inactive)
[14]
  efflux inhibition (fraction of control): 0.33 (inactive)
[15]
  inhibition: 2% (inactive)
[16]
  differentiation response: -4.57% (inactive)

## CO[C@@]1(NC(=O)Cc2cccs2)C(=O)N2C(C(=O)O)=C(COC(N)=O)CS[C@@H]21
[1]
  percent of DMSO control GFP: 91.5% (inactive)
[2]
  GFP response vs DMSO: 130% (inactive)
[3]
  percent response of DMSO control: 111% (inactive)
[4]
  GFP response vs DMSO: 83.6% (inactive)
[5]
  GFP response, % of DMSO: 119% (inactive)
[6]
  double positive events: 64.1%
  vesicle binding response: 191% (inactive)
[7]
  inhibition: -18.8% (inactive)
[8]
  superoxide response (% of plate): 112% (inactive)
[9]
  aptamer binding inhibition: 9% (inactive)
[10]
  response: -3.96% (inactive)
[11]
  inhibition: 1.97% (inactive)
[12]
  response: -0.45% (inactive)
[13]
  binding (% of control): 93.6% (inactive)
[14]
  efflux inhibition (fraction of control): 0.16 (inactive)
[15]
  inhibition: 14% (inactive)
[16]
  differentiation response: -7.37% (inactive)

## COc1ccc(C(=O)Nc2ccccc2C(=O)NC(Cc2c[nH]c3ccccc23)C(=O)O)cc1 (stereo not drawn)
[1]
  percent of DMSO control GFP: 101% (inactive)
[2]
  GFP response vs DMSO: 107% (inactive)
[3]
  percent response of DMSO control: 95.4% (inactive)
[4]
  GFP response vs DMSO: 92.7% (inactive)
[5]
  GFP response, % of DMSO: 95.4% (inactive)
[6]
  double positive events: 64.5%
  vesicle binding response: 174% (inactive)
[7]
  inhibition: -28.5% (inactive)
[8]
  superoxide response (% of plate): 107% (inactive)
[9]
  aptamer binding inhibition: 3% (inactive)
[10]
  response: 10.6% (inactive)
[11]
  inhibition: 51.3% (inactive)
[12]
  response: -3% (inactive)
[13]
  binding (% of control): 99.8% (inactive)
[14]
  efflux inhibition (fraction of control): 0.33 (inactive)
[15]
  inhibition: -16% (inactive)
[16]
  differentiation response: 22.7% (inactive)

## COc1cc2cc(C(=O)O)[nH]c2c(OC)c1OC
[1]
  percent of DMSO control GFP: 102% (inactive)
[2]
  GFP response vs DMSO: 106% (inactive)
[3]
  percent response of DMSO control: 96.6% (inactive)
[4]
  GFP response vs DMSO: 106% (inactive)
[5]
  GFP response, % of DMSO: 99.5% (inactive)
[6]
  double positive events: 61%
  vesicle binding response: 187% (inactive)
[7]
  inhibition: -1.49% (inactive)
[8]
  superoxide response (% of plate): 112% (inactive)
[9]
  aptamer binding inhibition: 0% (inactive)
[10]
  response: -2.07% (inactive)
[11]
  inhibition: -16.9% (inactive)
[12]
  response: -0.34% (inactive)
[13]
  binding (% of control): 98.7% (inactive)
[14]
  efflux inhibition (fraction of control): -0.32 (inactive)
[15]
  inhibition: -4% (inactive)
[16]
  differentiation response: 8.06% (inactive)

## CCCCOc1ccc(C(=O)CCN2CCCCC2)cc1
[1]
  percent of DMSO control GFP: 109% (inactive)
[2]
  GFP response vs DMSO: 96.6% (inactive)
[3]
  percent response of DMSO control: 97.6% (inactive)
[4]
  GFP response vs DMSO: 126% (inactive)
[5]
  GFP response, % of DMSO: 78.8% (inactive)
[6]
  double positive events: 58.1%
  vesicle binding response: 108% (inactive)
[7]
  inhibition: -9.13% (inactive)
[8]
  superoxide response (% of plate): 83.9% (inactive)
[9]
  aptamer binding inhibition: -1% (inactive)
[10]
  response: 26.6% (inactive)
[11]
  inhibition: -10.4% (inactive)
[12]
  response: 7.43% (inactive)
[13]
  binding (% of control): 104% (inactive)
[14]
  efflux inhibition (fraction of control): 0.11 (inactive)
[15]
  inhibition: 7% (inactive)
[16]
  differentiation response: 4.2% (inactive)
